# An excerpt weighted towards active compounds, which were near 0.92% of everything screened.
# CIT2 TOR yeast – modulators of CIT2-GFP expression in yeast, primary screen, S. cerevisiae, GFP fusion, multiplex flow cytometry, MLPCN library; S. cerevisiae CIT2-GFP strain, 3 h; 100 means same as DMSO wells; GFP response vs DMSO, % at 10 µM; 320,000 compounds, 0.065% hits; AID 2029, 2009;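 active = GFP response relative to DMSO above a set limit, near the screen mean plus 3 SD, cut at about 150% in these data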;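 also: ratio of well median GFP fluorescence to mean of DMSO wells on the plate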
# AGP1 TOR yeast – modulators of AGP1-GFP expression in yeast TOR pathway, primary screen, cell-based, multiplex flow cytometry, S. cerevisiae, MLPCN library; 320,000 compounds, 0.02% hits; AID 2066, 2009; GFP response vs DMSO, % at 10 µM; 3 h; GFP as percent of DMSO wells;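 active = GFP response relative to DMSO above a set limit, near screen average plus 3 SD, cut at about 150% in these data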;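 also: median GFP channel fluorescence of the gated AGP1 strain per well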
# RPL19A-GFP yeast – RPL19A-GFP expression modulators in yeast, primary screen, cell-based, S. cerevisiae, multiplex flow cytometry, MLPCN; AID 2025, 2009; S. cerevisiae RPL19A-GFP strain, 3 h; active compounds read low; percent response vs DMSO, % at 10 µM; 330,000 compounds, 0.3% hits;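 active = percent response vs DMSO below 50%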;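 also: median channel GFP fluorescence of the barcoded RPL19A-GFP strain; lower means less RPL19A-GFP as with rapamycin TOR inhibition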
# LAP4 TOR yeast – modulators of LAP4-GFP expression in yeast, primary screen, S. cerevisiae, multiplex flow cytometry, MLPCN library | 320,000 compounds, 0.34% hits | GFP response vs DMSO, % at 10 µM | 3 h; median GFP as percent of DMSO wells;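 active = GFP response vs DMSO above a set limit, about the screen mean plus 3 SD, cut at about 150% in these data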
# MEP2 TOR yeast – modulators of MEP2-GFP levels in yeast, primary screen, S. cerevisiae, multiplex flow cytometry, MLPCN library. AID 2016, 2009. GFP response vs DMSO, % at 10 µM. 330,000 compounds, 0.51% hits. S. cerevisiae MEP2-GFP strain, 3 h; 100% = DMSO control level;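 active = GFP response versus DMSO above a set limit, roughly screen mean plus 3 SD, cut at about 180% in these data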;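 also: median GFP fluorescence of the barcode-gated MEP2-GFP cells per well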
# LAP4-GFP pick2 – LAP4-GFP expression modulators in yeast, confirmation, cell-based, second cherry pick, flow cytometry; 590 compounds, 20% hits; AID 2621, 2010; S. cerevisiae LAP4-GFP strain, 3 h; GFP response vs DMSO, % at 10 µM; shares compounds with LAP4 TOR yeast;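 active = GFP signal as percent of the solvent control above about 150%, meaning raised reporter expression, limit read from the data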
# MEP2-GFP pick2 – modulators of MEP2-GFP levels in yeast, confirmation, S. cerevisiae, flow cytometry GFP, second cherry picks | shares compounds with LAP4 TOR yeast | S. cerevisiae MEP2-GFP strain, 3 h | GFP response vs DMSO, % at 10 µM | 590 compounds, 10% hits | AID 2622, 2010;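 active = GFP signal above 150% of the solvent control wells, that is a rise of more than half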;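 also: median channel GFP fluorescence of all gated yeast cells per well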
# RPL19A-GFP pick2 – RPL19A-GFP modulators in TOR pathway yeast, confirmation, cell-based, S. cerevisiae, flow cytometry, second cherry pick; S. cerevisiae RPL19A-GFP strain, 3 h; active compounds read low; 100% means same as DMSO wells; 590 compounds, 3% hits; GFP response vs DMSO, % at 10 µM; shares compounds with LAP4 TOR yeast;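 active = under 65% GFP response relative to DMSO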;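 also: median GFP channel fluorescence per well over the all cells gate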
# CIT2 GFP CP2 – modulators of CIT2-GFP expression in yeast, confirmation, flow cytometry, second cherry pick, single plex. S. cerevisiae CIT2-GFP strain, 3 h; DMSO control wells read 100%. 590 compounds, 8% hits. shares compounds with LAP4 TOR yeast. GFP response vs DMSO, % at 10 µM;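 active = GFP response vs DMSO above about 150%, limit read from the data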;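 also: median green fluorescence per well over all gated yeast cells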
# AGP1 GFP CP2 – AGP1-GFP expression modulators, hit retest, confirmation, cell-based, flow cytometry, S. cerevisiae, cherry pick set 2; shares compounds with LAP4 TOR yeast; S. cerevisiae AGP1-GFP strain, 3 h; percent response vs DMSO, % at 10 µM; 590 tested, under 10 active; AID 2643, 2010;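 active = over 150 percent of DMSO response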;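 also: median GFP channel fluorescence over all cells without mother daughter split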
# s288c autofluor – compound autofluorescence in yeast s288c, dose response, artefact control for yeast TOR pathway GFP screen, s288c strain | shares compounds with LAP4 TOR yeast | S. cerevisiae s288c, 520 nm autofluorescence, flow cytometry, 3 h; active compounds read high; zero means same as solvent-only cells | fluorescence change (kMESF span) at 33 µM | 610 tested, under 10 active | AID 2757, 2010;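 active = fluorescence span over the dose series, or activity score, above about 33, limit read from the data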
# Yeast autofl DR – autofluorescence of compounds in yeast s288c, dose response, artefact control for yeast TOR pathway GFP screen, primary hits, KU SAR, s288c parental | shares compounds with LAP4 TOR yeast | 110 tested, under 10 active | S. cerevisiae s288c parental, compound autofluorescence, flow cytometry, 3 h | AID 488829, 2010 | fluorescence change (span) at 33 µM;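 active = fluorescence change span, or the activity score built from it, above 25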
# TORC1 bypass gr – wild-type yeast growth inhibition sparing TORC1 bypass cells, mechanism study for yeast TOR pathway GFP screen, BY4741 wild type, TORC1 bypass strain. shares compounds with LAP4 TOR yeast. S. cerevisiae BY4741 spot growth rating, 48-72 h; active compounds read low. growth rating (0-3) at 30 µM. 120 tested, under 10 active;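 active = growth rating at most 1 for wild type yeast while the TORC1 bypass strain still grows fully, rated 3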
# Hits are given with their value; - = inactive; . = no result shown.
SMILES,CIT2 TOR yeast,AGP1 TOR yeast,RPL19A-GFP yeast,LAP4 TOR yeast,MEP2 TOR yeast,LAP4-GFP pick2,MEP2-GFP pick2,RPL19A-GFP pick2,CIT2 GFP CP2,AGP1 GFP CP2,others
C#CCOCCOCCOCCNc1nc(N2CCN(C(=O)CCCCCCCCCCNC(=O)Cn3cc(C[C@@H](C)O)nn3)CC2)nc(N2CCN(C(=O)CCCCCCCCCCNC(=O)[C@H](CCCN=C(N)N)n3cc(C[C@@H](C)CC)nn3)CC2)n1,-,-,-,183.4,-,-,-,-,-,-,
O=C(/C=C/c1cccs1)NC(=S)NNC(=O)c1ccccc1O,-,-,-,-,-,.,.,.,.,.,
O=C(CCS(=O)(=O)c1ccc2c(c1)NC(=O)CS2)NCCc1ccccc1,-,-,-,159,-,-,-,-,-,-,
O=C(C1CCN(Cc2ccc(F)cc2)CC1)N(CCc1ccccc1)Cc1ccccc1,-,-,-,-,-,.,.,.,.,.,
Cc1cc(=O)oc2c(C(=O)/C=C/c3ccccc3)c(O)ccc12,-,-,-,-,-,.,.,.,.,.,
COc1ccc(-c2cc(C(F)F)n3ncc(C(=O)NCC4CCCO4)c3n2)cc1 (stereo unspecified),174,-,-,-,-,-,-,-,-,-,
Cc1ccc2nc(/C(C#N)=C/c3ccc(O)c(O)c3)[nH]c2c1,150,-,-,-,189,.,.,.,.,.,s288c autofluor=-
O=C(c1cccc(S(=O)(=O)N2CCc3ccccc32)c1)N1CCCC(C(F)(F)F)C1 (stereo unspecified),-,-,-,-,-,.,.,.,.,.,
O=C1/C(=C/c2ccncc2)SC(=S)N1C1CCCCC1,-,-,-,-,-,.,.,.,.,.,
C#CCOCCOCCOCCNc1nc(N2CCN(C(=O)CCCCCCCCCCNC(=O)[C@H](CCCCN)n3cc(CCO)nn3)CC2)nc(N2CCN(C(=O)CCCCCCCCCCNC(=O)[C@H](CCCN=C(N)N)n3cc(C[C@@H](C)CC)nn3)CC2)n1,-,-,-,200.7,-,-,174.7,-,-,-,s288c autofluor=-
CC(C)(C)c1ccc(NC(=O)COC(=O)c2ccc([N+](=O)[O-])s2)cc1,-,-,-,211.2,-,226.0,223.0,-,-,-,s288c autofluor=-;Yeast autofl DR=-;TORC1 bypass gr=-
CC(NCc1ccc(S(N)(=O)=O)cc1)C(=O)N1c2ccccc2CC1C (stereo unspecified),-,-,-,-,-,.,.,.,.,.,
Cc1nn(C)cc1S(=O)(=O)NCc1ccccc1Cl,-,-,-,-,-,.,.,.,.,.,
O=C(CCc1ccccc1)NNC(=S)NC(=O)c1ccccc1,-,-,-,243.4,-,.,.,.,.,.,s288c autofluor=-;Yeast autofl DR=-;TORC1 bypass gr=-
O=S(=O)(/N=C(\Sc1ccccc1)c1ccccc1)c1ccc(Cl)cc1,-,-,-,-,-,-,-,-,-,-,
O=C(O)c1ccccc1CSc1nnc2c(n1)[nH]c1ccccc12,-,-,-,-,-,.,.,.,.,.,
Cc1ccc(Cn2c(=N)c(C(=O)NCC3CCCO3)cc3c(=O)n4cccc(C)c4nc32)cc1 (stereo unspecified),-,-,-,-,-,.,.,.,.,.,
CN(CC(=O)Nc1ccc(Cl)cc1)C(=O)CNC(=O)c1cccs1,-,-,-,-,-,.,.,.,.,.,
CCOC(=O)c1[nH]c(C)c(C(=O)OCC(=O)Nc2sc3c(c2C#N)CCCCC3)c1C,.,-,-,-,-,.,.,.,.,.,
O=c1c2cc(Cl)ccc2nc(-c2ccccc2Cl)n1O,-,-,-,-,-,-,-,-,-,-,
Cn1c(N)c(Sc2ccc([N+](=O)[O-])cc2)c(=O)n(C)c1=O,-,-,-,-,-,.,.,.,.,.,
CCOC(=O)c1c(N)nc(NC)nc1Nc1cccc(F)c1,.,.,.,.,.,.,.,.,.,.,TORC1 bypass gr=-
Cc1ccc(C(c2cc(Cl)c3cccnc3c2O)N2CCN(C)CC2)cc1 (stereo unspecified),-,-,-,227,-,.,.,.,.,.,s288c autofluor=-;Yeast autofl DR=-;TORC1 bypass gr=-
COc1ccc2nccc(/C=C/c3ccnc4ccc(OC)cc34)c2c1,-,-,-,-,-,-,-,-,-,-,
COc1ccccc1OCC(=O)Nc1cc2c(cc1C(=O)O)OCCCO2,-,-,-,-,-,.,.,.,.,.,
SMILES,CIT2 TOR yeast,AGP1 TOR yeast,RPL19A-GFP yeast,LAP4 TOR yeast,MEP2 TOR yeast,LAP4-GFP pick2,MEP2-GFP pick2,RPL19A-GFP pick2,CIT2 GFP CP2,AGP1 GFP CP2,others
COc1ccccc1OCCCc1c(C)n[nH]c1C,-,-,-,190,-,.,.,.,.,.,s288c autofluor=-
CCCCC(=O)NC(=S)NNC(=O)CCc1ccccc1,-,-,-,150.5,-,-,-,-,-,-,s288c autofluor=-
O=c1oc2cc(Oc3ccc(C(F)(F)F)cc3[N+](=O)[O-])ccc2c2c1CCC2,-,-,-,-,-,.,.,.,.,.,
C[C@@]12C(=O)Nc3cc(Cl)ccc3C(=O)N1[C@H]1c3ccccc3OC[C@@H]1[C@@H]2c1ccccc1,-,-,-,-,-,.,.,.,.,.,
O=C1N(c2ccccc2C(F)(F)F)O[C@@]1(c1ccccc1)C1CCCC1,-,-,-,-,-,-,-,-,-,-,s288c autofluor=-
CC1CCCCN1C(=O)Cn1cnc2c1c(=O)n(C)c(=O)n2C (stereo unspecified),-,-,-,-,-,.,.,.,.,.,
Cc1cc(C)nc(SCCCNCc2ccccc2)n1,-,-,-,-,-,.,.,.,.,.,
N#Cc1cc([N+](=O)[O-])c(-n2nnc3ccccc32)c([N+](=O)[O-])c1,-,-,-,206.1,-,.,.,.,.,.,s288c autofluor=-
